Test results from PubChem BioAssay (NCATS).
Values joined by “and” are separate entries in the source; they are usually repeats but may differ in a detail not shown here. Equal values may be shown once. Results filed as inconclusive are left out. Active and inactive are the calls of the source. Unless noted, calls come from the whole dose curve; as a rule, active = well fitted curve in the direction sought with a large enough effect; inconclusive = small, poorly fitted or top-dose-only effect, or another doubt; inactive = no such curve, though single readings can be large; an effect the other way counts as inactive or inconclusive.

Tests used:
[1] = target: Peroxisome proliferator-activated receptor delta (Homo sapiens) (UniProt Q03181); experiment: qHTS assay for small molecule agonists of peroxisome proliferator-activated receptor delta signaling (AID 588534; calls by dose curve;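 note: 0% = DMSO basal wells and 100% = positive control agonist at 10 µM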)
Outline: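 Agonist-mode beta-lactamase reporter readout (CCF4 dye, 2 h at RT) after 18 h at 37 °C exposure to a titration; Hill-equation fitting gave EC50 and maximal response.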

[2] = Cell Viability - MRC5 (AID 434; calls by dose curve;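 note: potency is the fitted concentration of half-maximal effect; cells exposed to compound for 40 hours at 37 °C; potency reflects cytotoxicity seen as loss of intracellular ATP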); settings: MRC5 lung fibroblast viability, qHTS
Outline: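 AC50 values come from Hill-equation fits of intracellular ATP loss, measured by CellTiter-Glo luminescence. Normal lung fibroblasts (MRC5) had 40 hr compound treatment at 37 C, normalized between DMSO and 100 uM tamoxifen.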

[3] = Cell Viability - H-4-II-E (AID 543);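 note: cells exposed to compound for 40 hours; % is set by controls: 0 for no effect and ±100 for the full control effect; nearly all actives have a fitted effect of over 35% in size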
Outline: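 CellTiter-Glo luminescence (intracellular ATP) measured after 40 h compound exposure at 37 °C in H-4-II-E rat hepatoma cells seeded at 1500/well. Values are AC50s fitted with the standard Hill equation.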

[4] = Cell Viability - SH-SY5Y (AID 544); settings: SH-SY5Y neuroblastoma cell viability; viability change, negative = cytotoxic: at 92.2 µM (top of the series);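 note: cells exposed to compound for 40 hours; 0% = DMSO alone and -100% = 100 µM tamoxifen; nearly all actives have a fitted effect of over 55% in size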
Outline: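 Cytotoxicity measured via ATP-dependent luciferase luminescence (CellTiter-Glo) following 40 h, 37 °C exposure of 1500 SH-SY5Y cells per well. Concentration-response data were fitted with the standard Hill equation to give AC50.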

[5] = Cellular Toxicity (caspase-3) N2a (AID 665); settings: N2a cells, luminescence, normalized: DMSO 0%, 10 µM staurosporine 100%; at 92.2 µM (top of the series);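 note: compound exposure lasted 16 h at 37 °C before readout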
Outline: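 Caspase-3/7 activation measured as luminescence from Caspase-Glo reagent (1 h, room temperature) after 16 h compound exposure of mouse N2a cells. AC50 values from Hill-equation concentration-response, scaled between DMSO and 10 uM staurosporine.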

[6] = Cell Viability - LYMP2-011 (AID 969);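 note: 0% = DMSO only and full inhibition = 92 µM tetraoctylammonium bromide; nearly all actives have a fitted effect of over 60% in size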
Outline: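 Cytotoxicity qHTS with ATP content as read-out: lymphoblastoid cells (2500/well) exposed to compound for 24 h at 37 C, then luciferase luminescence measured. Concentration-response data fitted with the standard Hill equation to give AC50.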

[7] = Cell Viability - LYMP2-013 (AID 970);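 note: 0% = DMSO only and full inhibition = tetraoctylammonium bromide control; nearly all actives have a fitted effect of over 55% in size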
Outline: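 qHTS cytotoxicity: ATP-dependent luminescence (CellTiter-Glo, 30 min room temperature) read after 24 h compound exposure at 37 C of 2500 LYMP2-013 lymphoblastoid cells per well. Concentration-response fitted with Hill equation to give AC50.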

[8] = Cell Viability - LYMP2-015 (AID 971);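 note: 0% = DMSO only and full effect = 92 µM tetraoctylammonium bromide; nearly all actives have a fitted effect of over 55% in size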
Outline: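 Cytotoxicity readout: decrease in intracellular ATP (CellTiter-Glo luminescence) in 2500 LYMP2-015 lymphoblastoid cells/well after 24 h compound exposure at 37 C. Concentration-response data fitted with the standard Hill equation to give AC50.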

[9] = Cell Viability - LYMP2-023 (AID 975);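 note: cellular ATP measured by luciferase luminescence as viability proxy; plate controls were DMSO only for no effect and 92 µM tetraoctylammonium bromide control for full effect; nearly all actives have a fitted effect of over 55% in size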
Outline: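 Intracellular ATP, read by CellTiter-Glo luminescence, reports viability after 24 hr compound exposure at 37 C. 2500 lymphoblastoid cells/well (LYMP2-023) seeded 5 hr beforehand; Hill fits give AC50; positive control tetraoctylammonium bromide.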

[10] = target: Peroxisome proliferator-activated receptor gamma (Homo sapiens) (UniProt P37231); experiment: qHTS assay for small molecule antagonists of peroxisome proliferator-activated receptor gamma signaling (AID 588537; active = well fitted inhibition curve with a large enough effect in the signal ratio, with a control signal flat, not every such curve was filed as active; the % refers to the signal ratio;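 note: reporter cells co-stimulated with 50 nM rosiglitazone agonist during compound treatment; % of control where 0% means no effect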)
Outline: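 Antagonist-mode β-lactamase reporter screen run as a titration series. HEK293 PPARγ-UAS-bla cells are stimulated with rosiglitazone (50 nM final) for 16 h, then CCF4 is read at 460/530 nm. Data are scaled between DMSO and rosiglitazone and fitted to the Hill equation.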

[11] = target: Thyroid hormone receptor beta (Homo sapiens) (UniProt P10828); experiment: qHTS assay for small molecule agonists of thyroid hormone receptor beta signaling (AID 588545; calls by dose curve)
Outline: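 Agonist-mode beta-lactamase reporter assay, HEK 293 cells, 2% charcoal/dextran FBS; cells plated 4 hrs, compound 18 hrs at 37 C, CCF4 2 hrs RT. Normalized to 10 nM T3 (100%) and DMSO (0%); Hill fit gives EC50, efficacy.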

[12] = qHTS assay for small molecule activators of the nuclear factor-kappa B (NF-kB) signaling pathway (AID 651749; active = well fitted activation curve with a large enough effect in the signal ratio; the % refers to the signal ratio; note: % of control where 0% means no effect); settings: NF-kB-bla ME-180 cells, beta-lactamase FRET ratio, 16 h; activation: stronger effect = higher value
Outline: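 Activation measured after 16 hr compound treatment at 37C, 5% CO2, of 2,000 ME-180 cells/well stably expressing an NF-kB response element–driven beta-lactamase reporter, via FRET-disruption fluorescence.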

[13] = MultiTox-Fluor Cytotoxicity Assay - LYMP1-002 - Live Cells (AID 955);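 note: cells exposed to compound for 16 hours; % is set by controls: 0 for no effect and ±100 for the full control effect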
Outline: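 After 16 h compound exposure at 37 C, live LYMP1-002 lymphoblastoid cells (2500/well) were quantified by cleavage of cell-permeant GF-AFC substrate, read at 405/510 nm after 60 min. Concentration-response fitted with Hill equation for AC50.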

[14] = Cell Viability - LYMP2-005 (AID 967);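 note: plate controls were DMSO only for no effect and 92 µM tetraoctylammonium bromide control for full effect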
Outline: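 qHTS viability screen in LYMP2-005 cells: 24 h at 37 C with compound, ATP luminescence via CellTiter-Glo, AC50 from Hill curves.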

[15] = target: Bile acid receptor (Homo sapiens) (UniProt Q96RI1); experiment: qHTS assay for small molecule antagonists of farnesoid X receptor signaling (AID 588526; calls by dose curve; note: % is set by controls: 0 for no effect and ±100 for the full control effect)
Outline: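 Beta-lactamase reporter antagonist mode: HEK293T FXR-UAS-bla cells, titrated compound, CDCA stimulation, 16 h 37 C, CCF4 dye 2 h RT. Data normalized to CDCA 50 uM and DMSO; Hill-fit IC50.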

[16] = target: Voltage-gated inwardly rectifying potassium channel KCNH2 (Homo sapiens) (UniProt Q12809); experiment: qHTS Assay for Small Molecule Inhibitors of the Human hERG Channel Activity (AID 588834);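 note: U2OS cells transduced with hERG by BacMam; top concentration of the series differs between compounds; % is set by controls: 0 for no effect and ±100 for the full control effect; lower thallium flux fluorescence means stronger hERG block; nearly all actives have a fitted effect of over 50% in size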
Outline: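 Cells were infected with hERG-BacMam virus for 4 hrs at room temperature, grown overnight, then seeded at 2000/well. After dye loading and roughly 10 min compound treatment, thallium influx was triggered and fluorescence recorded.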

[17] = qHTS assay for small molecule agonists of the antioxidant response element (ARE) signaling pathway (AID 651741; active = well fitted activation curve with a large enough effect in the signal ratio; the % refers to the signal ratio; note: % of control where 0% means no effect)
Outline: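 Beta-lactamase reporter under ARE control in HepG2 cells, 2,000 per well, was induced by 16 h compound treatment at 37 C. Read-out was fluorescence from LiveBLAzer B/G FRET substrate after 2 h at room temperature.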

[18] = Cellular Toxicity (caspase-3) Hek293 (AID 664);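 note: cells exposed to compound for 16 h at 37 °C before readout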
Outline: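 Concentration-response qHTS: caspase 3/7 activation measured by luminescent aminoluciferin substrate cleavage after 16 h compound exposure of Hek 293 cells. AC50 from Hill equation, with DMSO as basal and 100 uM tamoxifen as 100%.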

[19] = Cell Viability - LYMP1-002 - Assay at 40 hr (AID 994);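 note: 0% = DMSO only and full inhibition = 92 µM tetraoctylammonium bromide; nearly all actives have a fitted effect of over 60% in size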
Outline: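 Cytotoxicity was read as loss of cellular ATP (CellTiter-Glo luminescence) after 40 hr compound exposure at 37 C of 2500 LYMP1-002 lymphoblastoid cells per well. Concentration-response data were fitted with the standard Hill equation to give AC50.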

Voltage-gated inwardly rectifying potassium channel KCNH2 (Homo sapiens), sequence (Q12809 whole entry, looked up): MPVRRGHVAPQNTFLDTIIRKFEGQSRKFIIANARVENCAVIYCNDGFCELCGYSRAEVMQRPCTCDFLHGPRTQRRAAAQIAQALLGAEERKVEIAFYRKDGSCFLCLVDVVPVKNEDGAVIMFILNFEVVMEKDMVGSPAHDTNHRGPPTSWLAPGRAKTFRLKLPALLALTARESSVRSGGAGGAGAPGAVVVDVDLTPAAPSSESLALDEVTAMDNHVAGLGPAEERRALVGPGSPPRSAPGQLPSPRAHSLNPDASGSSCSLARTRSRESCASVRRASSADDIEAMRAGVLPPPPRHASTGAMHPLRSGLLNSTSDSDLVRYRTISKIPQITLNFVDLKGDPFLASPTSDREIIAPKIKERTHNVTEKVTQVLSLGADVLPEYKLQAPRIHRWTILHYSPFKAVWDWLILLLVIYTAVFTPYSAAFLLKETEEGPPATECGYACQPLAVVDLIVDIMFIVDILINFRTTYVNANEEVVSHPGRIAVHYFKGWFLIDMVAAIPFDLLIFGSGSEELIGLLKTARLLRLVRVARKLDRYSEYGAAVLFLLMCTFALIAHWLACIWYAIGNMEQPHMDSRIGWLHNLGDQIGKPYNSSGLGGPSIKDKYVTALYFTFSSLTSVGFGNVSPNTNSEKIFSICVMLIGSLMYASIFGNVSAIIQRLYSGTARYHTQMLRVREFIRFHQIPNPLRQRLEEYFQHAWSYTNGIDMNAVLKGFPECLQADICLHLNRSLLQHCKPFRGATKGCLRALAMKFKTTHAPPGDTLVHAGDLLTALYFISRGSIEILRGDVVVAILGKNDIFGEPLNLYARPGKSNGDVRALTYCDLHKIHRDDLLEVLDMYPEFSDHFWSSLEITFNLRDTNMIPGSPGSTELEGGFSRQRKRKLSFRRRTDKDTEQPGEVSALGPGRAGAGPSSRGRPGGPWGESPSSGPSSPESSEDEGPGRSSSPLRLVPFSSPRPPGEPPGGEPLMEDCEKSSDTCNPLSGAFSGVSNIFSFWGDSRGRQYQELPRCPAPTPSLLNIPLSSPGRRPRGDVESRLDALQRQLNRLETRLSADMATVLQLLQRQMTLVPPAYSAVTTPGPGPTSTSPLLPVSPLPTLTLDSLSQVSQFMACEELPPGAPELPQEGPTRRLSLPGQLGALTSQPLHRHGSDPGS
Bile acid receptor (Homo sapiens), sequence (Q96RI1 whole entry, looked up): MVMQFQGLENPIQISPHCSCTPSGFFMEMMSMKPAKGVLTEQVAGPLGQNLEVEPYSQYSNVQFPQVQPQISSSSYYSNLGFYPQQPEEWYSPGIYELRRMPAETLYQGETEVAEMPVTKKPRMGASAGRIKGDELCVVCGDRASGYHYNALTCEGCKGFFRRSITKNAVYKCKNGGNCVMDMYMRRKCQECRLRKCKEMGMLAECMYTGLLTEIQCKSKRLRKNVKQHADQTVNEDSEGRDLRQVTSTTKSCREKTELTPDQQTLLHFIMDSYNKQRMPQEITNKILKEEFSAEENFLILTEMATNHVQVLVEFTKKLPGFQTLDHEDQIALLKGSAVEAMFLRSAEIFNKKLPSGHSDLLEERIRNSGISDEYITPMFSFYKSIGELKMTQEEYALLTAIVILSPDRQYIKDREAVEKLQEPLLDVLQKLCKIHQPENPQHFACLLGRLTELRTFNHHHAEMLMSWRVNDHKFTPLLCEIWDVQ
Peroxisome proliferator-activated receptor gamma (Homo sapiens), sequence (P37231 whole entry, looked up): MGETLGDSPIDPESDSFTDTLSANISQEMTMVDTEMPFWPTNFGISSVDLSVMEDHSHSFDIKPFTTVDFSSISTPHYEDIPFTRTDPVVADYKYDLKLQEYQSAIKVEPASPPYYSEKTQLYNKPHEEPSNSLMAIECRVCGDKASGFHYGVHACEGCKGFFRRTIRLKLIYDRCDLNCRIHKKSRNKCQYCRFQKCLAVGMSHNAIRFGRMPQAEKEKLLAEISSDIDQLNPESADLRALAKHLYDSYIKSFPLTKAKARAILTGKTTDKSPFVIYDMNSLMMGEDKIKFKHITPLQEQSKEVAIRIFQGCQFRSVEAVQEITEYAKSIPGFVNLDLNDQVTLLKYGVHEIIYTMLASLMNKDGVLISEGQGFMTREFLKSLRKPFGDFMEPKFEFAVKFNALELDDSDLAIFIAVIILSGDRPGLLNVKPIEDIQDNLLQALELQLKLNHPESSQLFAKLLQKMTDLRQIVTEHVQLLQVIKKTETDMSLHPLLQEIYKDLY
Thyroid hormone receptor beta (Homo sapiens), sequence (P10828 whole entry, looked up): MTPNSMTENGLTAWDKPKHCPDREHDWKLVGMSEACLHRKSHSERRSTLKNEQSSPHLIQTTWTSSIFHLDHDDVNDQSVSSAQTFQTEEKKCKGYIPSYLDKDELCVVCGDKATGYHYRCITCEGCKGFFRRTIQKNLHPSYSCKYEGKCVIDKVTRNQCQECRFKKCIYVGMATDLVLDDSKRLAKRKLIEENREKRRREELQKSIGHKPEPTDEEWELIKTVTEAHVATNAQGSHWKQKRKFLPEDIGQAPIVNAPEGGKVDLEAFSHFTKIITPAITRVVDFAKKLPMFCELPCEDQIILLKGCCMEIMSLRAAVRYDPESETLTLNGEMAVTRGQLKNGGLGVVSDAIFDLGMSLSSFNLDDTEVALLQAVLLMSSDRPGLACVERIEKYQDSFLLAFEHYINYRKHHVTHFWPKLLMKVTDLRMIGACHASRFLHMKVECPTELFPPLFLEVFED
Peroxisome proliferator-activated receptor delta (Homo sapiens), sequence (Q03181 whole entry, looked up): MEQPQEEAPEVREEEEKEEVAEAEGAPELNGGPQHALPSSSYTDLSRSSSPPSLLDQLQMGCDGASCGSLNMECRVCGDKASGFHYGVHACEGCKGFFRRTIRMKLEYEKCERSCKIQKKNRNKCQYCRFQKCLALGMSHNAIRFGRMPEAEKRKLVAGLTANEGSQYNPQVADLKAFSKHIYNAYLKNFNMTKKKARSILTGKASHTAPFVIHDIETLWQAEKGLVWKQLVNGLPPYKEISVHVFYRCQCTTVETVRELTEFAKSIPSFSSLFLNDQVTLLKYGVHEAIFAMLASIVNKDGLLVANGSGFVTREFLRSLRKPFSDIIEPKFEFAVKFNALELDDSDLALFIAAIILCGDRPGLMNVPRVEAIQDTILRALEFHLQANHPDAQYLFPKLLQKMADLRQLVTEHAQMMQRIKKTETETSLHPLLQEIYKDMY

C=C(C)[C@H]1CC=C(C)C(=O)C1
inactive: outcome [1]

Brc1ccccc1
inactive: Potency [2] > 92 µM | Potency [3] | Potency [4] | caspase-3 activation [5] 0.903% | Potency [6] | Potency [7] | Potency [8] | Potency [9] | Potency [10] | outcome [11] | activation [12] 1.07% and -1.27%

Oc1cccc(O)c1O
inactive: outcome [1]

C[N+](C)(C)Cc1ccccc1
inactive: Potency [2] > 92 µM | Potency [3] | caspase-3 activation [5] -0.692% | outcome [13] | Potency [14] | Potency [6] | Potency [8] | Potency [9] | outcome [15] | outcome [1] | Potency [10] | outcome [11] | Potency [16] | Potency [17]

COc1ccc(/C=C/c2cc(OC)cc(=O)o2)cc1
inactive: outcome [1]

CC1=CCC2CC1C2(C)C (configuration not stated)
inactive: outcome [1]

C=CC(C)=O
inactive: Potency [2] > 92 µM | Potency [3] | Potency [4] | outcome [18] | outcome [13] | Potency [14] | Potency [9] | outcome [15] | outcome [1] | Potency [16] | Potency [17] | activation [12] 0.254%

N#CCCCl
inactive: Potency [2] > 92 µM | Potency [3] | Potency [4] | caspase-3 activation [5] -0.53% and -2.33% | outcome [13] | Potency [7] | Potency [19] | outcome [11] | Potency [16] | Potency [17] | activation [12] -0.282% and -0.0737%

ClCBr
inactive: Potency [2] > 92 µM | Potency [3] | Potency [4] | outcome [18] | caspase-3 activation [5] -2% | Potency [14] | Potency [19] | outcome [15] | outcome [1] | Potency [10]
